# Assay results: PubChem BioAssay (NCI)
# About 83,000 compounds went through this panel and 20% of them were active in at least one assay; those are over-represented in the sample as a whole.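 Treatment: one concentration, 48 hours, 96-well format. Scoring: percent growth, with anything below 10 considered active.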 The source made the active and inactive calls.
# Columns and labels:
# Assay in all cases: NCI-60 one-dose screen, 48 h (100 = growth as untreated, 0 = no growth, -100 = all killed)
# Conditions in all cases: 10 µM unless noted
# DU-145 prostate = test system: DU-145 prostate
# K-562 leukemia = test system: K-562 leukemia
# MALME-3M melanoma = test system: MALME-3M melanoma
# MDA-MB-231 breast = test system: MDA-MB-231 breast
# SF-268 CNS = test system: SF-268 CNS
# SF-295 CNS = test system: SF-295 CNS
# SF-539 CNS = test system: SF-539 CNS
# UACC-257 melanoma = test system: UACC-257 melanoma
# HCT-15 colon = test system: HCT-15 colon
# HT29 colon = test system: HT29 colon
# SNB-75 CNS = test system: SNB-75 CNS
# SNB-19 CNS = test system: SNB-19 CNS
# U251 CNS = test system: U251 CNS
# PC-3 prostate = test system: PC-3 prostate
# SK-MEL-5 melanoma = test system: SK-MEL-5 melanoma
# UACC-62 melanoma = test system: UACC-62 melanoma
# LOX IMVI melanoma = test system: LOX IMVI melanoma
# SK-MEL-28 melanoma = test system: SK-MEL-28 melanoma
SMILES,growth (DU-145 prostate),growth (K-562 leukemia),growth (MALME-3M melanoma),growth (MDA-MB-231 breast),growth (SF-268 CNS),growth (SF-295 CNS),growth (SF-539 CNS),growth (UACC-257 melanoma),growth (HCT-15 colon),growth (HT29 colon),growth (SNB-75 CNS),growth (SNB-19 CNS),growth (U251 CNS),growth (PC-3 prostate),growth (SK-MEL-5 melanoma),growth (UACC-62 melanoma),growth (LOX IMVI melanoma),growth (SK-MEL-28 melanoma)
CCc1nn2c(C)cc(C)nc2c1Cc1ccc(/C=C/CN2CCN(CCOCCOCCN3CCN(C/C=C/c4ccc(Cc5c(CC)nn6c(C)cc(C)nc56)cc4)CC3)CC2)cc1,-31.6% (active),-51.2% (active),-92.4% (active),-66.2% (active),-53.8% (active),-52.7% (active),-83.7% (active),-67.6% (active),-81.1% (active),-35.8% (active),99% (inactive),17.7% (inactive),-47% (active),24.8% (inactive),-97.5% (active),-86.4% (active),-88.4% (active),-88.9% (active)
COc1ccccc1-n1cc(C#N)c(N)c1C(=O)c1ccc(Cl)cc1,93.8% (inactive),20.8% (inactive),59.5% (inactive),68.2% (inactive),85.2% (inactive),78.8% (inactive),91.8% (inactive),87.5% (inactive),36.2% (inactive),52.8% (inactive),62.3% (inactive),69.4% (inactive),91.9% (inactive),58% (inactive),60.1% (inactive),46.3% (inactive),67.9% (inactive),74.3% (inactive)
C=CCn1c(-c2nc3ccc(C(=C(C#N)C#N)c4ccccc4)cc3[nH]2)cc2cc(Br)ccc21,72.4% (inactive),23.7% (inactive),84.1% (inactive),58.3% (inactive),62.9% (inactive),43.1% (inactive),65.3% (inactive),70.9% (inactive),30.4% (inactive),64.4% (inactive),89.3% (inactive),70.8% (inactive),51.9% (inactive),31.5% (inactive),55.9% (inactive),39.5% (inactive),36.4% (inactive),82.9% (inactive)
c1ccc(C(c2nc3ncncc3[nH]2)N2CSc3nc4ccccc4n3C2)cc1 (centres undefined),110% (inactive),96.5% (inactive),81.1% (inactive),98.9% (inactive),98.1% (inactive),101% (inactive),95.3% (inactive),104% (inactive),101% (inactive),107% (inactive),91% (inactive),100% (inactive),107% (inactive),95.6% (inactive),106% (inactive),93.1% (inactive),102% (inactive),104% (inactive)
Cn1ccnc1C(=O)/C=C/c1ccc(CNC(=O)c2ccc(F)cc2)cc1,13.2% (inactive),11.3% (inactive),84% (inactive),11% (inactive),9.43% (active),49.1% (inactive),-20% (active),80.6% (inactive),8.09% (active),10.2% (inactive),60.6% (inactive),15.6% (inactive),17.7% (inactive),23.5% (inactive),72.8% (inactive),43.2% (inactive),-1.32% (active),80.5% (inactive)
CS(=O)(=O)Nc1cc(-c2ccc3ncc(C#N)c(Nc4cccc(Cl)c4F)c3c2)cnc1Cl,11.9% (inactive),21.8% (inactive),-32.5% (active),-8.64% (active),-10.1% (active),-10.9% (active),-24.4% (active),2.63% (active),8.27% (active),2.88% (active),47.9% (inactive),5.43% (active),-8.19% (active),-16.3% (active),-89.9% (active),-32% (active),-62.2% (active),2.61% (active)
O=C(O)c1ccc(-n2cc(CNc3cccc(Cl)c3)c(-c3ccc(F)cc3)n2)cc1,102% (inactive),76.4% (inactive),82.8% (inactive),91.7% (inactive),109% (inactive),87.6% (inactive),96.1% (inactive),96.8% (inactive),80.7% (inactive),111% (inactive),120% (inactive),99.3% (inactive),101% (inactive),94% (inactive),91.7% (inactive),74.3% (inactive),74.2% (inactive),101% (inactive)
O=C(NCCN1CCCC1)c1ccc(-c2nc3ccc4[nH]ncc4c3c3c2CCCC3)cc1,6.08% (active),0.479% (active),-2.3% (active),-2.53% (active),-11.3% (active),3.28% (active),-63.2% (active),23.8% (inactive),26.1% (inactive),4.8% (active),33.7% (inactive),7.71% (active),10.7% (inactive),8.15% (active),5.04% (active),18.4% (inactive),-89.6% (active),5.05% (active)
